ChEMBL document CHEMBL3433997, “St. Jude Leishmania screening dataset” (2016)

What follows are compounds tested against Glucose transporter (Leishmania mexicana) (UniProt O61059) (assay: ST_JUDE_LEISH: Cytotoxicity at 2uM final concentration against transgenic Leishmania Mexicana promastigotes LmGT2 that are glucose transport deficient and complemented with the L. Mexicana glucose transporter 2. Activity is measured by DNA content using SYBR green in vitro).
Assay type: functional

Row | Structure (SMILES) | inhibition [%]
1 | Cc1nn(-c2cccc(C(F)(F)F)c2)c2sc(C(=O)NC3CCN(C(C)C)CC3)cc12 | 1.61
2 | O=C(C1CCCC1)N1CCOC(CCN2CCC(c3ccccc3)CC2)(c2ccc(Cl)c(Cl)c2)C1 (stereo unspecified) | 11.7
3 | COc1cc2c(cc1CCNCCCCNCCc1cc3c(cc1OC)CCCC3)CCCC2 | 106
4 | CCCCCCN1CCC(NCc2cccc(C#N)c2)CC1 | 2.03
5 | CCc1nc2c(N)nc(N)nc2nc1-c1ccc(OC)cc1 | 1.23
6 | Cc1cc(CNCCCCCNCc2ccc(Cl)cc2)ccc1O | 2.91
7 | O=C(NC1CCC(N2CCN(c3cccc4[nH]ccc34)CC2)CC1)c1cc2cccnc2[nH]1 (stereo unspecified) | 7.93
8 | Clc1ccc(-c2cc(-c3csc(NCCN4CCCCC4)n3)on2)cc1 | 5.8
9 | COc1ccc2c(N/N=C/c3ccc([N+](=O)[O-])cc3)ccnc2c1 | 2.7
10 | CCn1c(-c2ccccc2)cc2nnc3ccccc3c21 | 5.02
11 | O=C(/C=C/c1ccc(Cl)cc1)NCCCCCN1CCCC(C(=O)Nc2ccc(Cl)c(Cl)c2)C1 (stereo unspecified) | 1.59
12 | Cc1cc(NC(=O)c2ccco2)ccc1OC1CCN(Cc2ccc(F)cc2)C1 (stereo unspecified) | 0.41
13 | O=C(Cc1ccccc1)NC(CCN1CCC(N(C2CC2)S(=O)(=O)c2cccc(C(F)(F)F)c2)CC1)c1ccc(Cl)c(Cl)c1 (stereo unspecified) | 3.73
14 | COCCn1c(SC(C)C(=O)Nc2cc(C(F)(F)F)ccc2Cl)nc2ccccc2c1=O (stereo unspecified) | -0.21
15 | CC1CCCN1Cc1cccc(-c2ccc(C(=O)NCCOc3ccccc3)s2)c1 (stereo unspecified) | 25.7
16 | CC(C)(C)c1cc(C(=O)N2CCN(c3ncccc3C(F)(F)F)CC2)n(Cc2ccccc2)n1 | 4.37
